Bioassay records: PubChem, The Scripps Research Institute Molecular Screening Center
hcDAF12 agonist – H. contortus DAF-12 activation, primary screen; HEK293 hcDAF-12 lit1-tk-luc reporter, luminescence; 0% DMSO, 100% Δ7-dafachronic acid; activation, % at 6.8 µM; hit rate 1.4% among 370,000; AID 652067;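 active = activation above the mean of all tested compounds plus 3 SD, cut at about 5.5% in these data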;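 also: 100% = response to 3 µM Δ7-dafachronic acid high control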
FXN GAA850 act – increases GAA850 frataxin promoter reporter activity. activation, % at 6 µM. hit rate 0.56% among 360,000. HEK293 lucGAA850 FXN promoter luciferase reporter, 24 h; percent of 10 µM SAHA response;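 active = activation above the average of all compounds screened plus 3 SD, cutoff fixed separately per campaign, cut at about 7.5% in these data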;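 also: 0% = DMSO wells and 100% = 10 µM SAHA wells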
DAX1 inh-1 – DAX1 (NR0B1) inhibition, primary screen. HEK293T StAR-luciferase reporter, SF-1/DAX-1 repression relief. inhibition, % at 6.8 µM. hit rate 1.1% among 370,000. AID 652010;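 active = inhibition above the mean over all tested compounds plus 3 SD, cut at about 3.6% in these data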;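 also: 0% = DAX-1 cells with DMSO and 100% = cells lacking DAX-1 with DMSO; higher inhibition means more luminescence from relief of DAX-1 repression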
hgDAF-12 ag – agonists of H. glycines DAF-12 nuclear receptor; HEK293 GAL4-hgDAF12 UAS-luciferase reporter, agonist luminescence; normalized to butyrate control; activation, % at 6.8 µM; hit rate 1.8% among 370,000; AID 687014;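 active = activation above a cutoff set at the mean of all screened compounds plus 3 SD, cut at about 10% in these data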;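 also: 0% = DMSO wells and 100% = sodium butyrate wells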
DAX1 inh-2 – inhibitors of human orphan nuclear receptor DAX1 (NR0B1) | hit rate 0.99% among 340,000 | inhibition, % at 6.75 µM | HEK293 Gal4-DAX1 luciferase reporter, luminescence;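 active = inhibition above the mean over all tested compounds plus 3 SD, cut at about 4.2% in these data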;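 also: 0% = DAX1-transfected cells with DMSO and 100% = empty-vector control cells with DMSO; inhibition shows as a rise in luminescence from relieved DAX1 repression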
Target sequence (P51843 207-470 limits assumed): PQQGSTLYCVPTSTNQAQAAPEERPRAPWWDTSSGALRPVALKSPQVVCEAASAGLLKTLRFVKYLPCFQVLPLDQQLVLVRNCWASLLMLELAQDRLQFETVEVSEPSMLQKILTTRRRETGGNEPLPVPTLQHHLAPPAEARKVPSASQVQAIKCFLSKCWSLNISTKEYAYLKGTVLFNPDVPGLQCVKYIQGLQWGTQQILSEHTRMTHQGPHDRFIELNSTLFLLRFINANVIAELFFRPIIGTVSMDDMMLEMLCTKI
ssDAF-12 act – activators of S. stercoralis DAF-12 nuclear receptor; HEK293 ssDAF-12/GRIP1 lit1-tk-luc reporter, luminescence; % of 3 µM dafachronic acid response; activation, % at 6.8 µM; hit rate 1% among 370,000;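 active = activation above the mean over all tested compounds plus 3 SD, cut at about 0.9% in these data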;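 also: 0% = DMSO-only wells and 100% = 3 µM delta7-dafachronic acid wells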
LXRb hcDAF ctr – counter-screen for hcDAF-12 agonists: agonists of human LXR-beta; activation, % at 6.8 µM; 3,400 tested, under 10 active; shares compounds with hcDAF12 agonist; HEK293 Gal4-LXR tk-luc reporter, luminescence, 24 h; normalized: DMSO 0%, positive control 100%;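 active = mean percent activation of the reporter above a cutoff set as the average over tested compounds plus their standard deviation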
hcDAF12 conf – confirmation of H. contortus DAF-12 agonists. AID 743032. HEK293 hcDAF-12 lit1-tk-luc reporter, luminescence; % of Δ7-dafachronic acid response. hit rate 61% among 3,400. activation, % at 6.8 µM. shares compounds with hcDAF12 agonist;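 active = mean activation across triplicate tests above the threshold derived from the earlier primary screen, cut at about 5.5% in these data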;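 also: 0% = DMSO only wells and 100% = 3 µM Δ7-dafachronic acid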
Active calls of the source: *; . = no result shown. The list is not random: actives were taken first. Their share in the collection is about 4.5%.

SMILES | hcDAF12 agonist | FXN GAA850 act | DAX1 inh-1 | hgDAF-12 ag | DAX1 inh-2 | ssDAF-12 act | LXRb hcDAF ctr | hcDAF12 conf
O=S(=O)([N-]c1nc2ccccc2nc1-[n+]1ccc(-c2ccncc2)cc1)c1ccccc1 | 6.9* | 6 | 2 | 10 | 2 | 0 | 0 | 3
O=C(CNc1ccc2ccccc2c1)N/N=C/c1ccncc1 | 8.0* | -2 | 0 | 3 | 0 | 0 | 0 | 1
COc1ccccc1N1CCN(c2ccc(N3C(=O)CCC3=O)cc2[N+](=O)[O-])CC1 | 0 | 3 | 0 | 1 | -1 | -1 | . | .
N#C/C(=C(/O)CN1CCCC1)c1nc(-c2ccccc2)cs1 | 8.8* | 2 | 3 | 12* | 5.3* | 1 | 0 | 5
Cc1cccc(Cn2cc(COC(=O)Nc3ccc(F)cc3)nn2)c1 | -2 | . | 1 | -2 | . | -1 | . | .
Cc1ccc(/C=C/c2nnc(-c3ccccc3)o2)cc1 | 7.3* | 3 | 2 | 9 | 1 | 1.7* | 0 | 3
Cc1ccccc1N=C1NN=C(c2ccccc2F)CS1 | 9.4* | 3 | 3 | 13* | 2 | 1 | 1 | 11*
CCN(CC)C(=O)CC[C@@H]1CC[C@]2(CCCN(C(=O)c3cccnc3)C2)O1 | 1 | . | 0 | -3 | . | -1 | . | .
CN(Cc1ccccc1)C(=O)OCc1cn(Cc2ccccc2)nn1 | -1 | . | 0 | -2 | . | -2 | . | .
Cc1ccc(S(=O)(=O)N2CCCCC2)cc1NC(=O)Cn1ncc(Cl)c(Cl)c1=O | -2 | -5 | 0 | -9 | -1 | -1 | . | .
COc1ccc(Nc2cccc3ccccc23)cc1 | 6.9* | -1 | 1 | 5 | 0 | 1.3* | 1 | 6.5*
COC(=O)/C=C(\C)N=Nc1c(O)[nH]c2ccccc12 | 7.3* | 3 | 0 | 1 | 1 | 0 | 0 | 6.8*
Cc1ccc(NC(=S)NNC(=O)c2c(Cl)c(C)nn2C)cc1 | 0 | 0 | -1 | -1 | -2 | -1 | . | .
Cc1ccc(NC(=O)CCNC(=O)c2ccccc2Cl)nc1 | 1 | 0 | -1 | -1 | 3 | -1 | . | .
COc1ccc(C(=O)Nc2nnc(-c3cccs3)s2)cc1 | 6.8* | 1 | 2 | 10 | 1 | 1.3* | 2 | 17*
COc1cccc(/C=N/NC(=O)c2ccoc2C)c1 | 7.2* | 3 | 2 | 11* | 3 | 0 | 1 | 5
COc1cccc(CNC(=O)Cn2c(-c3ccccc3)cc(C(C)=O)c2C)c1 | -2 | . | -2 | 0 | . | -1 | . | .
COc1ccc(-n2cc(COC(=O)NCCc3c[nH]c4ccccc34)nn2)cc1 | 0 | . | -1 | 0 | . | -2 | . | .
Cc1ccc(/C=C/C(=O)C2C(=O)c3ccccc3C2=O)cc1 | 8.7* | 3 | 2 | 8 | -2 | 0 | 1 | 12*
Cc1ccc(NC(=O)c2ccc3nc[nH]c3c2)nc1 | 8.9* | 2 | 9.6* | 7 | 1 | 0 | 1 | 5
COc1ccc(NC(=O)/C=C/c2ccccc2)cn1 | 8.5* | 1 | 2 | 12* | 1 | -1 | 1 | 6.5*
O=C(OC12CCCN(C1)/C(=C/c1cccc(Cl)c1)C2)c1ccco1 (configuration not stated) | -1 | . | 2 | -1 | . | -1 | . | .
CCn1c2ccccc2c2cc(NC(=O)COC(=O)c3cccc(F)c3F)ccc21 | 1 | . | 1 | -2 | . | -2 | . | .
COCC(=O)N[C@@H]1C[C@@H]2O[C@H](CO)CC[C@@H]2O[C@@H]1CCc1ccc(-c2ccccc2)cc1 | -3 | . | -1 | 0 | . | -1 | . | .
Cn1c(SCc2nc3ccccc3s2)nnc1-c1cccs1 | 7.1* | 2 | 0 | 6 | 1 | 1.5* | 0 | 4
SMILES | hcDAF12 agonist | FXN GAA850 act | DAX1 inh-1 | hgDAF-12 ag | DAX1 inh-2 | ssDAF-12 act | LXRb hcDAF ctr | hcDAF12 conf
Oc1cccc(Oc2ncc(C(F)(F)F)cc2Cl)c1 | 0 | 1 | 1 | -2 | 0 | -2 | . | .
Cc1ccc(N(C)S(=O)(=O)c2cccc(C(=O)OCC(=O)N(C)Cc3ccccc3)c2)cc1 | -2 | -1 | -3 | 2 | 0 | -1 | . | .
Cc1cccc2cc3c(nc12)-c1ccccc1C3=O | 7.2* | 3 | 1 | 2 | 1 | 0 | 0 | 5
COC(=O)C12C=C3CC(C)=C3C(=O)N1Cc1[nH]c3ccccc3c1C2 (configuration not stated) | 8.1* | . | 0 | 2 | . | 0 | 0 | 5.9*
O=C(N/N=C/c1ccc(N2CCOCC2)cc1)c1ccc(NS(=O)(=O)c2cccs2)cc1 | -2 | 2 | 1 | 4 | 2 | -2 | . | .
Cc1ccc2nc(SCC(=O)N/N=C/c3ccco3)cc(C)c2c1 | -2 | 0 | -1 | -2 | 0 | -2 | . | .
Cc1ccc(C2Nc3ccccc3-c3nc4ccccc4n32)o1 (configuration not stated) | 6.7* | 3 | 0 | 12* | -1 | 0 | 1 | 2
CC(C)(C)c1ccc(/C=C/C(=O)NC2=NCCS2)cc1 | 6.6* | -1 | 4 | 7 | -1 | 0 | 1 | 5.7*
N#C/C(=C\Nc1ccc2cn[nH]c2c1)c1nc(-c2ccccc2)cs1 | 0 | 5 | -1 | -1 | -1 | -1 | . | .
CCCC(=O)N1CCC[C@]2(CC[C@H](CCC#N)O2)C1 | -1 | . | 1 | 1 | . | -2 | . | .
CCOc1ccc(-n2c(COc3ccc(Cl)cc3)nnc2SCC(=O)Nc2ccc(OCc3ccccc3)cc2)cc1 | -2 | . | 1 | 1 | . | -1 | . | .
CC1=NN(c2ccccc2)C(=O)/C1=C/c1ccc[nH]1 | 7.6* | 6 | 1 | 9 | 0 | 1.1* | 0 | 8.8*
O=C(O)c1c(C(=O)O)c(-c2ccc(F)cc2)n2c1CCC2 | 0 | 1 | 0 | 1 | 0 | -1 | . | .
O=C(O)c1[nH]c2ccccc2c1C(c1cc(Br)ccc1O)c1c(C(=O)O)[nH]c2ccccc12 | 7.1* | 1 | 0 | 0 | 1 | 1 | 0 | 3
N/C(=N\N=C\c1ccc(O)cc1)c1nonc1N | 7.9* | 2 | 4 | 16* | 3 | 0 | 1 | 5
